Screens: PubChem BioAssay, several laboratories
MEKK3 PB1 HTS – modulators (inhibitors or enhancers) of MEK5 binding to human MEKK3 PB1 domain; Q99759; bead-based flow cytometry, Alexa488-MEK5 binding to MEKK3; actives lie on both sides; 0 = blocked by unlabeled MEK5, 100 = vehicle; binding response (% of control), % at 10 µM; 290,000 compounds, 1.4% hits; AID 1529;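 active = binding response more than 3 SD above or below the average of its plate-row segment, actives on both sides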;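 also: Alexa488 bead fluorescence after subtracting the streptavidin-only scavenger bead signal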
MEKK2wt PB1 HTS – raises or lowers MEK5 binding to wildtype human MEKK2 PB1 domain. Q9Y2U5. bead flow cytometry, Alexa488-MEK5 binding to MEKK2 WT; actives lie on both sides. binding response (% of control), % at 10 µM. 290,000 compounds, 1.1% hits. AID 1531; in the data active = binding response below about 67% or above about 130%
ATG4B inh – blocks human ATG4B protease cleavage of LC3 substrate | Q9Y4P1 | ATG4B cleavage of LC3-PLA2, NBD-HPC fluorescence, 1 h | inhibition, % at 8.33 µM | 340,000 compounds, 0.51% hits; in the data active = inhibition above about 40%
UBC13 polyUb – blocks human UBC13 polyubiquitin chain formation. P61088. TR-FRET. inhibition, % at 20 µM. 330,000 compounds, 0.47% hits. AID 485273; in the data active = inhibition above about 45%, passing the limit was not always enough
MEKK2 mut-MEK5 – signal of MEK5 binding to mutant human MEKK2 PB1 domain; percent response, % at 10 µM; 290,000 compounds, 0.35% hits; AID 1530; bead flow cytometry, Alexa488-MEK5 binding to MEKK2 mutant; in the data active = percent response above about 24%, passing the limit was not always enough
PREPL inhibitor – human PREPL enzyme inhibition. Q4J6C6. recombinant PREPL, fluorescence polarization activity-based probe. inhibition, % at 5.96 µM. 320,000 compounds, 0.68% hits; in the data active = inhibition above about 43%
Target sequence (Q4J6C6 whole entry, looked up): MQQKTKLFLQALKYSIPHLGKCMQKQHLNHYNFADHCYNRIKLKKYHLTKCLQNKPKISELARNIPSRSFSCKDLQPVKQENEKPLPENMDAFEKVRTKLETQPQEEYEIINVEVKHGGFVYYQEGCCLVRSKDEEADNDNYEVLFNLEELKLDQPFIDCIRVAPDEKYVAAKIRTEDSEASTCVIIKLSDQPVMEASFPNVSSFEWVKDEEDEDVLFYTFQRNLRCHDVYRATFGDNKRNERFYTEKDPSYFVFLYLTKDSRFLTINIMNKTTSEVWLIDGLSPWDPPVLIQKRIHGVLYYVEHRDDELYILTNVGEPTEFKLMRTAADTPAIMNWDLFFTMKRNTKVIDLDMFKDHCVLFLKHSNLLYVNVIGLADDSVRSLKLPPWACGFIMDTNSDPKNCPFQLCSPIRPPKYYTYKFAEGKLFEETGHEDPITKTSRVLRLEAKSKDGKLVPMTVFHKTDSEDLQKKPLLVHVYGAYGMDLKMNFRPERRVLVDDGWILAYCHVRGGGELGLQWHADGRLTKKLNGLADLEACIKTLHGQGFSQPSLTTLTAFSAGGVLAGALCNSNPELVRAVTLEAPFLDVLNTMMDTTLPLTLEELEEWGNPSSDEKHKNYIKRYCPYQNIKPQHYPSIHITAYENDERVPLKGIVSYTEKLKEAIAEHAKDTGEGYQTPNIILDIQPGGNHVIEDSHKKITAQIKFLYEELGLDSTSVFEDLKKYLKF
MEKK2wt confirm – raises or lowers MEK5 binding to wildtype human MEKK2, retest; shares compounds with MEKK3 PB1 HTS; AID 1892; 5,900 compounds, 2.4% hits; bead flow cytometry, Alexa488-MEK5 binding to MEKK2 WT; actives lie on both sides; binding response (% of control), % at 10 µM; in the data active = binding response below about 16% or above about 210%; inactive = in between
MEKK2mut confirm – signal of MEK5 binding to mutant human MEKK2, retest; AID 1893; 5,900 compounds, 2% hits; percent response, % at 10 µM; shares compounds with MEKK3 PB1 HTS; bead flow cytometry, Alexa488-MEK5 binding to MEKK2 mutant; in the data active = percent response mostly above about 71%, no sharp cut-off; inactive = mostly below about 38%;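 also: higher means compound restores mutant binding toward wildtype level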
MEKK3 confirm – MEKK3-MEK5 PB1 inhibition, single concentration confirmation | bead flow cytometry, Alexa488-MEK5 binding to MEKK3; active compounds read low | shares compounds with MEKK3 PB1 HTS | AID 1894 | binding response (% of control), % at 10 µM | 5,900 compounds, 1.8% hits;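 active = binding response below 72% of control, or above a set upper limit, though filed actives all read lower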;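 also: lower values mean stronger disruption of MEK5 binding to MEKK3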
Hits are given with their value; i = inactive; nt = no result shown; [ ] = dose if it differs, or a comment. Rows were chosen to be rich in hits. Some 3.1% of all compounds tested hit in one or more screens of this group.

SMILES	MEKK3 PB1 HTS	MEKK2wt PB1 HTS	ATG4B inh	UBC13 polyUb	MEKK2 mut-MEK5	PREPL inhibitor	MEKK2wt confirm	MEKK2mut confirm	MEKK3 confirm
CCOC(=O)CN1C(=O)C(C)(C)Oc2ccc(C(=O)Nc3ccccc3)cc21	72[inhibitor]	i	i	i	i	i	i	i	i
Cc1ccc(SCCc2cc[n+](CC(=O)c3ccccc3)cc2)cc1	i	143	i	i	i	i	i	i	i
CC(C)C1Cc2c(C#N)c(N)sc(=S)c2CO1 (stereo unspecified)	i	48[inhibitor]	i	i	i	i	i	i	i
COc1ccc(CN(Cc2cccnc2)C(=S)NCCc2ccccc2)cc1OC	i	i	i	i	i	i	nt	nt	nt
COCCNC(=O)CN(C(=O)CCC(=O)Nc1ccccn1)c1ccccc1F	70[inhibitor]	i	i	i	i	i	i	i	i
Cc1nc(CN2CCOCC2)cc(=O)[nH]1	2.0[inhibitor]	2.0[inhibitor]	i	i	i	i	i	i	i
CN(C)CCN1CCc2ccccc21	i	144	i	i	i	i	i	i	i
CC(C)C(=O)Nc1nnc(SCC(=O)NCc2ccco2)s1	139	i	i	i	i	i	i	i	i
Cc1cc(C(=O)Nc2ncn[nH]2)ccc1[N+](=O)[O-]	73[inhibitor]	i	i	i	i	i	i	i	i
O=C(CSc1nnc(CNc2ccc(F)cc2)o1)OC1CCCCC1	2.0[inhibitor]	2.0[inhibitor]	i	i	i	i	i	i	i
CCCCCOc1ccc(Cn2ccnc2)cc1[N+](=O)[O-]	i	i	i	i	i	i	nt	nt	nt
CC(C)Nc1nc(NC(C)C)nc(SCCOC(=O)Nc2ccc(Cl)cc2Cl)n1	i	i	i	i	i	i	nt	nt	nt
CCn1c(O)c(C=NCc2ccccc2)sc1=S	i	i	i	i	i	i	nt	nt	nt
CC(C(=O)N1CCCCC1)N(C)CC(=O)Nc1cccc(F)c1 (stereo unspecified)	nt	nt	i	i	nt	i	nt	nt	nt
Cn1cc(C(=O)c2cccc(Cl)c2)cc1/C=N\O	42[inhibitor]	i	i	i	i	i	i	i	i
O=C(CN1C(=O)C(=O)N(C2CCCC2)C1=O)NCCc1ccc(Cl)cc1Cl	nt	nt	i	i	nt	i	nt	nt	nt
Cc1ccc(-c2cc3ccccc3nc2N2CCOCC2)cc1	75[inhibitor]	i	i	i	i	i	i	i	i
C#CCOCCOCCOCCNc1nc(N2CCN(C(=O)Cn3cc(CCO)nn3)CC2)nc(N2CCN(C(=O)[C@H]([C@@H](C)CC)n3cc(CCCCN)nn3)CC2)n1	nt	nt	i	nt	nt	nt	nt	nt	nt
S=C(Nc1ccc(Br)cc1)NC1CCCCC1	151	i	i	i	i	i	i	i	i
COC(=O)CCC(=O)OC1(C)C(=O)C2=CN(c3ccccc3)C(c3ccc(OC)cc3)=CC2=C(Br)C1=O (stereo unspecified)	75[inhibitor]	-5.0	i	i	i	i	i	i	i
COc1ccccc1CCNC(=O)CC1C(=O)NCCN1CCCc1ccccc1 (stereo unspecified)	i	138	i	i	26	i	i	i	i
Cc1c(C)n(CC(O)CN2CCCCCC2)c2ccccc12 (stereo unspecified)	i	i	i	i	i	i	nt	nt	nt
COC(=O)c1sc2cc([N+](=O)[O-])cc(SCC(C)C)c2c1N	i	9.0	i	i	i	i	nt	nt	nt
CS/C(N)=N/N=C/c1cc(Br)cc(Br)c1O	129	i	i	i	i	i	i	i	i
c1nc(NCCN2CCOCC2)c2sc3nc(N4CCOCC4)c4c(c3c2n1)CCC4	i	i	i	nt	i	i	nt	nt	nt
SMILES	MEKK3 PB1 HTS	MEKK2wt PB1 HTS	ATG4B inh	UBC13 polyUb	MEKK2 mut-MEK5	PREPL inhibitor	MEKK2wt confirm	MEKK2mut confirm	MEKK3 confirm
COc1cc(C2C(c3ccccc3)C(c3cc(OC)cc(=O)o3)C2c2ccccc2)oc(=O)c1 (stereo unspecified)	nt	nt	i	nt	nt	nt	nt	nt	nt
COc1ccc(CCNCC2C(Oc3ccc(Cl)cc3)C(=O)N2c2ccccc2C)cc1OC (stereo unspecified)	i	155	i	i	i	i	i	i	i
Cc1ccc(OCCn2cnc3cc([N+](=O)[O-])ccc3c2=O)cc1	i	i	i	i	i	i	nt	nt	nt
CC(=O)N1CCN(c2ccc(NCc3ccco3)cc2)CC1	nt	nt	i	i	nt	i	nt	nt	nt
O=C(CCN1C(=O)C2CC=CCC2C1=O)Nc1cc(C(F)(F)F)ccc1N1CCCC1 (stereo unspecified)	nt	nt	i	i	nt	i	nt	nt	nt
O=C(NCCCN1CCOCC1)c1ccc(Cl)cc1[N+](=O)[O-]	i	i	i	i	i	i	nt	nt	nt
CN(C)c1ccc([N+](=O)[O-])cc1C(=O)O	129	i	i	i	i	i	i	i	i
CN1CCN(C(=O)/C(=C/c2cccs2)NC(=O)c2cccs2)CC1	72[inhibitor]	i	i	i	i	i	i	i	i
CC1(C)CC2(CCCN(C(=S)Nc3ccccc3)C2)CCO1 (stereo unspecified)	128	i	i	i	i	i	i	i	i
Cc1ccc(C)c2nc3sc(C(=O)N4CCOCC4)c(N)c3cc12	i	i	i	i	i	i	nt	nt	nt
Cc1occc1-c1nnc(SCC(=O)Nc2ccccc2)n1Cc1ccccc1	i	i	i	i	i	i	nt	nt	nt
COc1ccc(NC(=O)NCCCN2CCN(c3cc(C)ccc3C)CC2)cc1	i	135	i	i	25	i	i	i	i
CN(C)S(=O)(=O)c1ccc(C(=O)NCC(=O)N/N=C/c2ccccc2Cl)cc1	i	i	i	i	i	i	nt	nt	nt
CCOC(=O)C1(Cc2cccc(OC)c2)CCN(CC2CC=CCC2)CC1 (stereo unspecified)	i	i	i	i	i	i	nt	nt	nt
COc1cc2c(cc1NC(=O)c1ccc3c(c1)OCO3)oc1ccccc12	i	-5.0[inhibitor]	i	i	i	i	i	i	i
NC(=O)c1ccc(-n2nnnc2SCC(=O)Nc2ccccc2)cc1	i	i	i	i	i	i	nt	nt	nt
COc1ccc(CC(=O)N2CCc3cc(OC)c(OC)cc3C2O)cc1OC (stereo unspecified)	i	i	i	i	i	i	nt	nt	nt
Cc1cc2oc(=O)cc(CSc3nnc(-c4cccs4)o3)c2cc1C(C)C	134	i	i	i	i	i	i	i	i
CSc1ccccc1NC(=O)CN1CC(C)OC(C)C1 (stereo unspecified)	133.0	i	i	i	i	i	i	i	i
CN(C)c1ccc(/C=C2\CCC/C(=C\c3ccccc3)C2=O)cc1	i	15.0	i	nt	i	i	nt	nt	nt
